Assay results from PubChem BioAssay (NCI).
About 83,000 compounds went through this panel and 20% of them were active in at least one assay; those are over-represented in the sample as a whole.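 For each line, cells grew in 96-well plates with the test compound present at a single concentration for 48 hours.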 Values without a mark were called inactive. The source made the active and inactive calls. Rule for the calls: active = growth percent below 10; inactive = the rest.

How the values were obtained:
Experiment in all cases: NCI-60 one-dose screen, 48 h (100 = growth as untreated, 0 = no growth, -100 = all killed)
Conditions in all cases: 10 µM unless noted
DU-145 prostate = tested on: DU-145 prostate
K-562 leukemia = tested on: K-562 leukemia
MALME-3M melanoma = tested on: MALME-3M melanoma
MDA-MB-231 breast = tested on: MDA-MB-231 breast
RXF 393 renal = tested on: RXF 393 renal
SF-268 CNS = tested on: SF-268 CNS
SF-295 CNS = tested on: SF-295 CNS
SF-539 CNS = tested on: SF-539 CNS
UACC-257 melanoma = tested on: UACC-257 melanoma
M14 melanoma = tested on: M14 melanoma
HCT-15 colon = tested on: HCT-15 colon
HT29 colon = tested on: HT29 colon
SNB-75 CNS = tested on: SNB-75 CNS
SNB-19 CNS = tested on: SNB-19 CNS
U251 CNS = tested on: U251 CNS
PC-3 prostate = tested on: PC-3 prostate
SK-MEL-5 melanoma = tested on: SK-MEL-5 melanoma
UACC-62 melanoma = tested on: UACC-62 melanoma
LOX IMVI melanoma = tested on: LOX IMVI melanoma
SK-MEL-28 melanoma = tested on: SK-MEL-28 melanoma

| SMILES | growth (DU-145 prostate) | growth (K-562 leukemia) | growth (MALME-3M melanoma) | growth (MDA-MB-231 breast) | growth (RXF 393 renal) | growth (SF-268 CNS) | growth (SF-295 CNS) | growth (SF-539 CNS) | growth (UACC-257 melanoma) | growth (M14 melanoma) | growth (HCT-15 colon) | growth (HT29 colon) | growth (SNB-75 CNS) | growth (SNB-19 CNS) | growth (U251 CNS) | growth (PC-3 prostate) | growth (SK-MEL-5 melanoma) | growth (UACC-62 melanoma) | growth (LOX IMVI melanoma) | growth (SK-MEL-28 melanoma) |
| --- | --- | --- | --- | --- | --- | --- | --- | --- | --- | --- | --- | --- | --- | --- | --- | --- | --- | --- | --- | --- |
| O=Cc1ccc2nc(C(Cl)(Cl)Cl)ccc2c1 | 102% | 121% | 91.4% | 108% | 94.7% | 107% | 97.2% | 98.8% | 103% | 81.6% | 101% | 102% | 99.9% | 102% | 92.8% | 98.4% | 95% | 106% | 96.1% | 105% |
| Nc1nc2c(c3ncccc13)C(c1ccccc1)Cc1ncccc1-2 (stereo not given) | 103% | 27.1% | 76.1% | 65.9% | 99.3% | 86.4% | 67.4% | 78.1% | 93.1% | 44.8% | 46.1% | 56.9% | 71.2% | 91.8% | 72.2% | 73.9% | 53.1% | 59.4% | 70.9% | 83.5% |
| COc1ccc(-c2nsc3c2NC(=O)CC3c2cccc(F)c2)cc1 (stereo not given) | 53.7% | 13.9% | 42.7% | 44.7% | 50.9% | 62% | 61.5% | 54.7% | 65.7% | 32.6% | 23% | 10.4% | 68.5% | 82.7% | 45.6% | 49.4% | 32.5% | 48.5% | 50.9% | 65.4% |
| CC1=NOCC(=O)N1 | 111% | 92.1% | 117% | 102% | 103% | 107% | 87.7% | 99.3% | 101% | 103% | 102% | 101% | 85.3% | 95.6% | 94.7% | 95.2% | 99.7% | 102% | 89.1% | 99.4% |
| CC(=O)OC1Oc2cc(C)c(C)cc2-c2oc(=O)c(-c3cc4ccccc4oc3=O)cc21 (stereo not given) | 89.7% | 106% | 107% | 92.4% | -1.16% (active) | 61.3% | 76% | 88.4% | 117% | 96.3% | 117% | 110% | 92.5% | 116% | 66.6% | 91.9% | 115% | 102% | 84.7% | 152% |
| Cc1ccc2nc(CN(CCN(Cc3nc4ccc(C)cc4[nH]3)Cc3nc4ccc(C)cc4[nH]3)Cc3nc4ccc(C)cc4[nH]3)[nH]c2c1 | -99.6% (active) | -25.7% (active) | -70.4% (active) | -81.7% (active) | -92.5% (active) | -85% (active) | -86.8% (active) | -99.7% (active) | -91.8% (active) | -79.4% (active) | -94.3% (active) | -98.2% (active) | -100% (active) | -100% (active) | -94.1% (active) | -83.4% (active) | -100% (active) | -85.3% (active) | -90.8% (active) | -94.8% (active) |
| O=C(CI)NCCNc1cccc2c(S(=O)(=O)O)cccc12 | 96.3% | 110% | 103% | 93.5% | 101% | 93.3% | 98.5% | 105% | 108% | 98.4% | 98.6% | 110% | 96.9% | 89.7% | 105% | 102% | 99.6% | 89.5% | 103% | 106% |
| CC(C)(C)CC(C)(C)NCc1cc(C(C)(C)C)cc(CNC(C)(C)CC(C)(C)C)c1O | 66.6% | 3.08% (active) | 51% | 23.3% | 76.2% | 85.2% | 57.7% | 83.8% | 75.3% | 70.1% | 56.8% | 11.1% | 60.8% | 77.2% | 49.7% | 47.9% | 36.8% | 82.9% | 45.6% | 80.5% |
| CC(C)CC(NC(=O)OCC1c2ccccc2-c2ccccc21)C(=O)O (stereo not given) | 116% | 116% | 109% | 103% | 103% | 112% | 77.2% | 104% | 102% | 105% | 105% | 112% | 90.3% | 99.1% | 97.6% | 104% | 101% | 104% | 103% | 105% |
| COc1ccc(C2CC(c3ccc(Nc4ccnc5cc(Cl)ccc45)cc3)=NN2c2ccccc2)cc1 (stereo not given) | 105% | 67.9% | 94.4% | 103% | 109% | 108% | 107% | 88.2% | 97.4% | 99.6% | 87.2% | 52% | 104% | 109% | 81.9% | 78% | 79.9% | 95% | 100% | 97.3% |
| CCOC(=O)c1ccccc1SC(C[N+](=O)[O-])c1ccccc1 (stereo not given) | 90.9% | 56.8% | 98% | 96.6% | 62.9% | 104% | 99.7% | 90% | 84.4% | 68.9% | 59.6% | 5.22% (active) | 85.1% | 95.2% | 81.8% | 78% | 84.3% | 97.8% | 30.9% | 98.3% |
| Cc1nc2ccc(Nc3nc(Cl)nc(N4CCOCC4)n3)cc2n1Cc1ccccc1 | 94.2% | 25.7% | 96.8% | 64.4% | 65.1% | 77% | 87.3% | 84.7% | 104% | 103% | 76.9% | 96% | 51.2% | 94.6% | 90.5% | 87.1% | 89.5% | 92.3% | 67.7% | 82.8% |
| CCOc1ccc([C@@H]2[C@@H](Oc3ccccc3)C(=O)N2c2cc(OC)c(OC)c(OC)c2)cc1 | 12.5% | 6.3% (active) | 71.8% | 10.1% | 14.1% | 33.9% | 13.1% | -12.9% (active) | 73.7% | 4.74% (active) | 10.8% | 5.82% (active) | 65.6% | 35.4% | 21.7% | 25.6% | -18.7% (active) | 26% | 26.7% | 64.8% |
| COc1ccc(/C(=C\c2cc(OC)c(OC)c(OC)c2)C(=O)N2CCCNCC2)cc1 | 115% | 108% | 113% | 94% | 98.4% | 106% | 101% | 108% | 102% | 105% | 103% | 106% | 88.7% | 100% | 109% | 91.8% | 99.7% | 105% | 103% | 111% |
| Cc1cc(C)c2c(n1)sc1c(Nc3ccc(O)cc3)ncnc12 | 21.3% | 45.1% | 63.9% | 59% | 32% | 19.3% | 18.3% | 3.84% (active) | 38.7% | -21.5% (active) | 51.7% | 40% | 50.4% | 31% | 26.6% | 47.2% | 25.6% | 16.1% | 13.1% | 77.7% |
| COC1=CC(c2ccc[nH]2)=N/C1=C\c1[nH]c(C)c(C(=O)CCCCCCCCC(=O)O[C@H]2CC[C@H]3C4CCc5cc(O)ccc5C4CC[C@]23C)c1C (stereo not given in full) | 32.2% | 13.1% | 40.5% | 3.86% (active) | 52.5% | 38.7% | 28.8% | 32.5% | 49.2% | -35.7% (active) | 41% | 14.3% | 19.6% | 56.2% | 20.9% | 23% | -83% (active) | -48.3% (active) | -44.2% (active) | 34.5% |
